# According to PubChem BioAssay (NCATS):
# Results filed as inconclusive are left out. Where a call stands in place of a potency, no number is given. Active and inactive are the calls of the source. The call rests on the fitted dose curve; tested in HEK293 reporter line.
# Experiment: qHTS for Inhibitors of the Functional Ribonucleoprotein Complex (vRNP) of Lassa (LASV) Arenavirus: LASV Primary Screen - GLuc reporter signal (AID 1347082); further: nearly all actives have a fitted effect of over 60% in size
# Conditions: LASV minigenome vRNP, Gaussia luciferase reporter; series mostly up to 57.5 µM
row,SMILES,Potency
1,CC(C)CCO,inactive
2,CC(C)(C)[N+]([O-])=Cc1ccc(S(=O)(=O)O)cc1S(=O)(=O)O,inactive
3,CCCCCCOC(=O)CCC,inactive
4,C=C[C@]1(C)C=C2C(=O)C[C@H]3C(C)(C)CCC[C@]3(C(=O)O)[C@@]2(O)CC1,inactive
5,COc1cc(O)cc2c1[C@@H]1Oc3c(ccc(O)c3CC=C(C)C)[C@@H]1CO2,inactive
6,CC1=CC2=C(C=O)C(=O)C(C)(O)C(O)C2=CO1 (stereo not given),inactive
7,COC(=O)c1ccc(=O)c2nc3/c(=C/O)c(O)cc(=O)c3[nH]c12,inactive
8,CC/C=C\CCOC(C)OCC (stereo not given),inactive
9,C=C/C(C)=C/C/C=C(\C)CCC=C(C)C,inactive
10,O=c1oc(-c2ccc(O)c(O)c2)cc2cccc(O)c12,inactive
11,CC(=O)OCC(=O)[C@@]1(O)CC[C@H]2[C@@H]3CCC4=CC(=O)C=C[C@]4(C)[C@@H]3[C@@H](O)C[C@@]21C,inactive
12,OC[C@H]1O[C@H](OCc2ccccc2)[C@H](O[C@@H]2OC[C@@H](O)[C@H](O)[C@H]2O)[C@@H](O)[C@@H]1O,inactive
13,C=CC(C)(C)O[C@@H]1O[C@H](CO)[C@@H](O)[C@H](O)[C@H]1O,inactive
14,OCCC(O)CO (stereo not given),inactive
15,C=CC(C)(CCC=C(C)C)OC=O (stereo not given),inactive
16,C/C=C(/C)C(=O)OC1Cc2c(ccc3ccc(=O)oc23)OC1(C)C (stereo not given),inactive
17,CC1CC(C)C(=O)C1=O (stereo not given),inactive
18,O=c1cc(-c2ccc(O)cc2)oc2cc(OC3OC(CO)C(O)C(O)C3O)c(C3OC(CO)C(O)C(O)C3O)c(O)c12 (stereo not given),inactive
19,N[C@H](CSSC[C@@H](N)C(=O)O)C(=O)O,inactive
20,COc1c2c(c3c(c1OC)c(=O)c1ccccc1n3C)OCO2,inactive

row,SMILES,Potency
1,C=CC(C)=CCC=C(C)C,inactive
2,COc1ccc([C@H]2Cc3cccc(O)c3C(=O)O2)cc1O,inactive
3,CNC(=O)c1ccccc1Sc1ccc2c(C=Cc3ccccn3)n[nH]c2c1,inactive
4,CCCCCCCCCCCCCC(=O)OCC(O)CO (stereo not given),inactive
5,CC(C)(O)[C@@H]1CC(=O)[C@]2(C)[C@H](CC[C@@]3(C)[C@H](c4ccoc4)OC(=O)[C@H]4O[C@]432)[C@@]1(C)/C=C\C(=O)O,inactive
6,CC(C)CCOC(=O)c1ccccc1,inactive
7,C=Cc1cc(OC)c2c(c1)c(=O)oc1c2cc(OC)c2c(O)ccc(C3OC(C)C(O)C(C)(O)C3O)c21 (stereo not given),inactive
8,CC/C=C\CCOC(C)=O,inactive
9,CCCCOC(=O)C(=O)OCCCC,inactive
10,COC(=O)N1c2ccccc2C23[C@@H]4CN5CCC[C@]6(CCC12C(O)(C6)C4=O)[C@H]53,inactive
11,COc1cc2ccc(=O)oc2c(O)c1O,inactive
12,COc1ccc(C=CC(=O)c2ccc(OC)c(OC)c2O)cc1OC,inactive
13,CC(C)N(CCCNC(=O)Nc1ccc(C(C)(C)C)cc1)C[C@H]1O[C@@H](n2cc(Br)c3c(N)ncnc32)[C@H](O)[C@H]1O,inactive
14,O=c1ccc2ccc(O[C@@H]3O[C@H](CO[C@@H]4OC[C@](O)(CO)[C@H]4O)[C@@H](O)[C@H](O)[C@H]3O)cc2o1,inactive
15,CCCCCCCCCCOS(=O)(=O)O,inactive
16,COc1cc2c(c(OC)c1OC)-c1c(cc3c(c1O)OCO3)C[C@@H](C)[C@@H](C)C2,inactive
17,COc1ccc2c(c1)OC[C@H]1c3cc4c(cc3O[C@@H]21)OCO4,inactive
18,CC(=O)c1ccc(C)cc1,inactive
19,C=C(C)C(O)Cc1c(OC)ccc(C(=O)/C=C/c2ccc(O)cc2)c1O (stereo not given),inactive
20,COc1cc(C(=O)O[C@@H]2CC3CC[C@]2(C)C3(C)C)ccc1O,inactive

# Experiment: qHTS for Inhibitors of the Functional Ribonucleoprotein Complex (vRNP) of Lassa (LASV) Arenavirus: Viability assay - alamar blue signal for LASV Primary Screen (AID 1347083); further: nearly all actives have a fitted effect of over 80% in size; further: potency means the concentration at half of the fitted maximal effect
# Conditions: cell viability, alamar blue fluorescence (LASV minigenome counter-screen); series mostly up to 57.5 µM
row,SMILES,Potency
1,CC(C)CCO,inactive
2,CC(C)(C)[N+]([O-])=Cc1ccc(S(=O)(=O)O)cc1S(=O)(=O)O,inactive
3,CCCCCCOC(=O)CCC,inactive
4,C=C[C@]1(C)C=C2C(=O)C[C@H]3C(C)(C)CCC[C@]3(C(=O)O)[C@@]2(O)CC1,inactive
5,COc1cc(O)cc2c1[C@@H]1Oc3c(ccc(O)c3CC=C(C)C)[C@@H]1CO2,inactive
6,CC1=CC2=C(C=O)C(=O)C(C)(O)C(O)C2=CO1 (stereo not given),inactive
7,COC(=O)c1ccc(=O)c2nc3/c(=C/O)c(O)cc(=O)c3[nH]c12,inactive
8,CC/C=C\CCOC(C)OCC (stereo not given),inactive
9,C=C/C(C)=C/C/C=C(\C)CCC=C(C)C,inactive
10,O=c1oc(-c2ccc(O)c(O)c2)cc2cccc(O)c12,inactive
11,CC(=O)OCC(=O)[C@@]1(O)CC[C@H]2[C@@H]3CCC4=CC(=O)C=C[C@]4(C)[C@@H]3[C@@H](O)C[C@@]21C,inactive
12,OC[C@H]1O[C@H](OCc2ccccc2)[C@H](O[C@@H]2OC[C@@H](O)[C@H](O)[C@H]2O)[C@@H](O)[C@@H]1O,inactive
13,C=CC(C)(C)O[C@@H]1O[C@H](CO)[C@@H](O)[C@H](O)[C@H]1O,inactive
14,OCCC(O)CO (stereo not given),inactive
15,C=CC(C)(CCC=C(C)C)OC=O (stereo not given),inactive
16,C/C=C(/C)C(=O)OC1Cc2c(ccc3ccc(=O)oc23)OC1(C)C (stereo not given),inactive
17,CC1CC(C)C(=O)C1=O (stereo not given),inactive
18,O=c1cc(-c2ccc(O)cc2)oc2cc(OC3OC(CO)C(O)C(O)C3O)c(C3OC(CO)C(O)C(O)C3O)c(O)c12 (stereo not given),inactive
19,N[C@H](CSSC[C@@H](N)C(=O)O)C(=O)O,inactive
20,COc1c2c(c3c(c1OC)c(=O)c1ccccc1n3C)OCO2,inactive

row,SMILES,Potency
1,C=CC(C)=CCC=C(C)C,inactive
2,COc1ccc([C@H]2Cc3cccc(O)c3C(=O)O2)cc1O,inactive
3,CNC(=O)c1ccccc1Sc1ccc2c(C=Cc3ccccn3)n[nH]c2c1,17.2 µM (active)
4,CCCCCCCCCCCCCC(=O)OCC(O)CO (stereo not given),inactive
5,CC(C)(O)[C@@H]1CC(=O)[C@]2(C)[C@H](CC[C@@]3(C)[C@H](c4ccoc4)OC(=O)[C@H]4O[C@]432)[C@@]1(C)/C=C\C(=O)O,inactive
6,CC(C)CCOC(=O)c1ccccc1,inactive
7,C=Cc1cc(OC)c2c(c1)c(=O)oc1c2cc(OC)c2c(O)ccc(C3OC(C)C(O)C(C)(O)C3O)c21 (stereo not given),inactive
8,CC/C=C\CCOC(C)=O,inactive
9,CCCCOC(=O)C(=O)OCCCC,inactive
10,COC(=O)N1c2ccccc2C23[C@@H]4CN5CCC[C@]6(CCC12C(O)(C6)C4=O)[C@H]53,inactive
11,COc1cc2ccc(=O)oc2c(O)c1O,inactive
12,COc1ccc(C=CC(=O)c2ccc(OC)c(OC)c2O)cc1OC,inactive
13,CC(C)N(CCCNC(=O)Nc1ccc(C(C)(C)C)cc1)C[C@H]1O[C@@H](n2cc(Br)c3c(N)ncnc32)[C@H](O)[C@H]1O,inactive
14,O=c1ccc2ccc(O[C@@H]3O[C@H](CO[C@@H]4OC[C@](O)(CO)[C@H]4O)[C@@H](O)[C@H](O)[C@H]3O)cc2o1,inactive
15,CCCCCCCCCCOS(=O)(=O)O,inactive
16,COc1cc2c(c(OC)c1OC)-c1c(cc3c(c1O)OCO3)C[C@@H](C)[C@@H](C)C2,inactive
17,COc1ccc2c(c1)OC[C@H]1c3cc4c(cc3O[C@@H]21)OCO4,inactive
18,CC(=O)c1ccc(C)cc1,inactive
19,C=C(C)C(O)Cc1c(OC)ccc(C(=O)/C=C/c2ccc(O)cc2)c1O (stereo not given),inactive
20,COc1cc(C(=O)O[C@@H]2CC3CC[C@]2(C)C3(C)C)ccc1O,inactive
